Compound activity as filed in PubChem BioAssay.
Only some compounds are listed: those with a hit (about 12% of all), similar ones and a draw of the others.
PLK1 PBD block: PLK1 (human) polo-box domain binding inhibition; AID 720504; P53350; Potency, µM, usual class: inhibitors; Plk1 PBD binding of FITC phosphopeptide, fluorescence polarization; 2.8% of 360,000 active; note: series mostly up to about 57 µM; nearly all actives have a fitted effect of over 65% in size
HP1b binding inh: inhibitors of HP1-beta chromodomain binding to methylated histone tails; P83916; AlphaScreen HP1-beta / biotin-H3K9me3 peptide binding; Potency, µM (highest dose often 114 µM), actives largely listed as inhibitors; 0.56% of 390,000 active; AID 540317; note: nearly all actives have a fitted effect of over 70% in size
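Compound inhibition of the preformed complex between 50 nM HP1-beta and 50 nM biotinylated H3K9me3 peptide was read by AlphaScreen. Buffer was PBS pH 7.4 with 0.01% Tween-20. Incubations ran 30 min at room temperature, with 10 ug/mL donor/acceptor beads.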
BAZ2B inh: blocks human BAZ2B | Q9UIF8 | AlphaScreen BAZ2B-H3K14Ac peptide displacement | Potency, µM (highest dose often 114 µM), hits mostly inhibitors | 4.4% of 360,000 active | AID 504333; note: nearly all actives have a fitted effect of over 60% in size
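Multi-concentration screen (max 110 uM) measuring displacement of acetylated histone H3 peptide from BAZ2B by AlphaScreen, using 50 nM protein, 50 nM peptide and 10 ug/mL streptavidin donor plus Ni-chelate acceptor beads.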
PI5P4K alpha inh: blocks human PI5P4K alpha kinase activity | 1.2% of 330,000 active | PI5P4Kalpha enzyme, ADP-Glo luminescence, 60 min; active compounds read low | P48426 | max response, %; active = max response of -50% or lower; inconclusive = between -30% and -50%; inactive = -30% or higher; note: value at the top dose of about 77 µM
Target sequence (P48426 whole entry, looked up): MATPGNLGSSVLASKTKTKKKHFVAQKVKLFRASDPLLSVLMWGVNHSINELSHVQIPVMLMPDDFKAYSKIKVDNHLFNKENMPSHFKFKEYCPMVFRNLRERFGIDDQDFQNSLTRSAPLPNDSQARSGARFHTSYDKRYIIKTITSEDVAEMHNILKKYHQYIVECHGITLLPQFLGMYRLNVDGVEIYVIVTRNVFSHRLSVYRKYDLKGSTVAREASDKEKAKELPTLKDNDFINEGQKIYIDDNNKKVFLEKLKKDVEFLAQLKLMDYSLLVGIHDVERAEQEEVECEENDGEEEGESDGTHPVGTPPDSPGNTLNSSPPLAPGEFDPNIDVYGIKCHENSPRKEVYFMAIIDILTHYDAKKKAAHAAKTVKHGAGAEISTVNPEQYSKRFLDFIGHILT
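ADP-Glo luminescence end-point read after a 60 min room-temperature kinase reaction of PI5P4Kalpha plus substrate, initiated with ATP at 5 microM final. Buffer: 0.038 M HEPES pH 7.4, EGTA, 0.1% CHAPS, 5% DMSO.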
G9a block: blocks human histone lysine methyltransferase G9a. 8.8% of 350,000 active. G9a H3K9 monomethylation, AlphaScreen, 2 h. Potency, µM (doses to about 102 µM), actives largely listed as inhibitors. Q96KQ7; note: nearly all actives have a fitted effect of over 75% in size
Target sequence (Q96KQ7 913-1193 limits assumed): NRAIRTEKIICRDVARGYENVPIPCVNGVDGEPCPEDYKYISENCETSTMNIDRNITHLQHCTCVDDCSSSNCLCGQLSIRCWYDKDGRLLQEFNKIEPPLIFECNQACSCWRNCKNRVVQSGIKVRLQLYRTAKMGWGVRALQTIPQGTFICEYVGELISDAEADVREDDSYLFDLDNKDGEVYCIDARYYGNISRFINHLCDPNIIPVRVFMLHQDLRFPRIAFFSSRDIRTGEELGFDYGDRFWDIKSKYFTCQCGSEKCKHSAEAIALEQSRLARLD
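G9a (20 nM) was preincubated 15 min with compound, then reacted 2 h at room temperature with 500 nM biotin-H3K9 peptide and 20 µM SAM. Monomethyl-H3K9 detected by AlphaScreen using anti-H3K9me1 antibody.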
JMJD2A Tudor: blocks the human JMJD2A Tudor domain; O75164; AlphaScreen JMJD2A-Tudor / H3K4me3 peptide binding; Potency, µM (top dose mostly 114 µM), actives largely listed as inhibitors; 4.4% of 390,000 active; note: nearly all actives have a fitted effect of over 50% in size
TbPYK inh: Trypanosoma brucei pyruvate kinase inhibition, cherry-pick confirmation; shares compounds with PLK1 PBD block; recombinant TbPYK, Kinase-Glo ATP luminescence; Potency, µM (top dose mostly 76.9 µM), most hits filed as inhibitors; 67% of 890 active; AID 720569; note: nearly all actives have a fitted effect of over 70% in size
TbPYK orthogonal: TbPYK inhibition, orthogonal confirmation. recombinant TbPYK, ADP-Glo luminescence, 60 min. 62% of 890 active. Potency, µM (highest dose often 76.9 µM), actives largely listed as inhibitors. shares compounds with PLK1 PBD block; note: nearly all actives have a fitted effect of over 75% in size
Of the large screens only hits and unclear results are named; the others gave an inactive call (follow-up assays come after a bar, where shown). Unless noted, calls come from the whole dose curve; as a rule, active = well fitted curve in the direction sought with a large enough effect; inconclusive = small, poorly fitted or top-dose-only effect, or another doubt; inactive = no such curve, though single readings can be large; an effect the other way counts as inactive or inconclusive.

O=C(CSc1ccc2ccccc2c1)NCCc1ccc(O)c(O)c1	HP1b binding inh 79.4µM, G9a block 2.51µM, JMJD2A Tudor 7.94µM (no result: BAZ2B inh) | TbPYK inh 7.08µM | TbPYK orthogonal 15.8µM
Oc1cc2c(cc1O)C1c3ccc(O)c(O)c3OCC1(O)C2 (configuration not stated)	PLK1 PBD block 29.9µM, HP1b binding inh inconclusive, BAZ2B inh 44.7µM, PI5P4K alpha inh -74.0, G9a block inconclusive, JMJD2A Tudor 3.55µM | TbPYK inh 2.51µM | TbPYK orthogonal inconclusive
COc1ccc(N2CSC3=C(C#N)C(c4cc(OC)c(OC)cc4OC)CC(=O)N3C2)c(OC)c1 (configuration not stated)	PLK1 PBD block 11.9µM, HP1b binding inh 20µM, BAZ2B inh 44.7µM, PI5P4K alpha inh inconclusive, G9a block 3.55µM, JMJD2A Tudor 20µM | TbPYK inh 0.631µM | TbPYK orthogonal 2.82µM
C[C@H](NC(=O)C1CCN(S(=O)(=O)c2ccccc2)CC1)C(=O)NC1CC1	none (no result: HP1b binding inh, BAZ2B inh, G9a block, JMJD2A Tudor)
COCCn1c(SCCN2CCOCC2)nc2c1c(=O)[nH]c(=O)n2C	PLK1 PBD block 11.9µM, G9a block 11.2µM | TbPYK inh 10µM | TbPYK orthogonal 14.1µM
O=C(O)c1cc(N=Nc2c(O)ccc3ccccc23)cc(C(=O)O)c1	PLK1 PBD block 9.47µM, HP1b binding inh inconclusive, BAZ2B inh inconclusive, PI5P4K alpha inh inconclusive, G9a block inconclusive, JMJD2A Tudor 28.2µM | TbPYK inh 7.08µM | TbPYK orthogonal 12.6µM
NS(=O)(=O)c1ccc(CCNC(=O)c2cncc(Br)c2)cc1	PLK1 PBD block 2.99µM, HP1b binding inh inconclusive, PI5P4K alpha inh inconclusive, JMJD2A Tudor inconclusive | TbPYK inh inactive | TbPYK orthogonal inactive
O=C1CCCC2=C1C(c1ccc(O)c(O)c1)Nc1ccc3ncccc3c12 (configuration not stated)	PLK1 PBD block inconclusive, HP1b binding inh inconclusive, BAZ2B inh 50.1µM, PI5P4K alpha inh inconclusive, G9a block 1.12µM, JMJD2A Tudor 25.1µM | TbPYK inh 0.159µM | TbPYK orthogonal 1µM
CCCCNc1sc(S(=O)(=O)CCC)nc1S(=O)(=O)c1ccc(C)cc1	none (no result: PLK1 PBD block, PI5P4K alpha inh)
c1coc(-c2nc3ccccc3nc2-c2ccco2)c1	PLK1 PBD block inconclusive, BAZ2B inh 70.8µM, G9a block 8.91µM, JMJD2A Tudor inconclusive (no result: PI5P4K alpha inh) | TbPYK inh 14.1µM | TbPYK orthogonal 17.8µM
Cc1onc(C(=O)Nc2sc3c(c2C(N)=O)CCCC3)c1[N+](=O)[O-]	PLK1 PBD block 10.6µM, HP1b binding inh inconclusive, BAZ2B inh inconclusive, PI5P4K alpha inh inconclusive, JMJD2A Tudor inconclusive (no result: G9a block) | TbPYK inh 15.8µM | TbPYK orthogonal 17.8µM
O=C(OCC#CCSc1nnc(-c2cccc3ccccc23)o1)c1sccc1Cl	none (no result: PLK1 PBD block, HP1b binding inh, BAZ2B inh, PI5P4K alpha inh, G9a block)
COCCn1cnnc1SCC(=O)Nc1sc2c(c1C#N)CCC2	none
Cc1ccc(NNS(=O)(=O)c2ccc(C)cc2)cc1	PLK1 PBD block 3.77µM, HP1b binding inh inconclusive, BAZ2B inh 20µM, PI5P4K alpha inh -62.6, G9a block 0.794µM, JMJD2A Tudor 3.16µM | TbPYK inh 8.91µM | TbPYK orthogonal inconclusive
COc1cccc(C(=O)Nc2nnc(SCC(=O)NC3CCCC3)s2)c1	none
NC(=S)c1csc(CCNC(=O)c2ccccc2)n1	none (no result: HP1b binding inh, BAZ2B inh, G9a block, JMJD2A Tudor)
CC(=O)OCCNc1cc(N2CCN(C)CC2)c2noc3c2c1C(=O)c1ccccc1-3	BAZ2B inh 39.8µM, G9a block inconclusive, JMJD2A Tudor 50.1µM | TbPYK inh 10µM | TbPYK orthogonal inconclusive
O=C(CSc1nn(-c2ccccc2)c(=S)s1)Nc1ncccn1	none
CCOCCc1nn2c(=O)cc(COC(=O)c3ccccc3OC)nc2s1	none (no result: PLK1 PBD block, PI5P4K alpha inh)
N#Cc1c(NC(NC(=O)c2ccco2)C(=O)c2ccccc2)sc2c1CCCC2 (configuration not stated)	G9a block 5.01µM, JMJD2A Tudor 50.1µM (no result: PI5P4K alpha inh) | TbPYK inh inconclusive | TbPYK orthogonal 3.55µM
COc1ccc(-c2nc(CS(=O)CC(=O)NCCc3ccccc3)c(C)o2)cc1OC (configuration not stated)	G9a block inconclusive (no result: PLK1 PBD block, PI5P4K alpha inh)
COCCn1c(=O)c(-c2cccs2)nc2cnc(N(C)C)nc21	none (no result: PLK1 PBD block, HP1b binding inh, BAZ2B inh, PI5P4K alpha inh, JMJD2A Tudor)
Cc1cc(C)nc(Sc2nc(Cl)nc(N(c3ccccc3)c3ccccc3)n2)n1	PLK1 PBD block 13.4µM, BAZ2B inh inconclusive, G9a block inconclusive, JMJD2A Tudor 6.31µM | TbPYK inh inconclusive | TbPYK orthogonal 35.5µM
CC(C)Sc1nnc(CNC(=O)C23CC4CC(CC(C4)C2)C3)n1C1CCCCC1	G9a block 20µM | TbPYK inh 5.62µM | TbPYK orthogonal 11.2µM
COc1ccc(F)cc1S(=O)(=O)NCCc1csc2nc(-c3cccc(C)c3)nn12	none (no result: PLK1 PBD block, PI5P4K alpha inh)
Cc1ccc(C(=O)c2cn(Cc3cccc(F)c3)c3nc(C)ccc3c2=O)cc1	none (no result: PLK1 PBD block, PI5P4K alpha inh)
O=C1C(=O)N(CCS(=O)(=O)c2ccccc2)c2ccc(F)cc21	none
CC(C)N(Cc1nc(-c2ccc(Cl)cc2)no1)C(=O)c1ccco1	none (no result: PLK1 PBD block, PI5P4K alpha inh)
CCn1c(O)c(N=NC(=O)CNC(=O)c2ccco2)c2ccccc21	none
C=CCN=c1scc(C)n1/N=C/c1ccc(O)c(O)c1	BAZ2B inh 39.8µM, G9a block inconclusive, JMJD2A Tudor inconclusive | TbPYK inh 0.708µM | TbPYK orthogonal 10µM
Cc1ccc(C(=O)O/N=C(\N)c2ccccn2)c(Cl)c1	PI5P4K alpha inh -62.0 (no result: G9a block) | TbPYK inh 15.8µM | TbPYK orthogonal inactive
Cc1ccc(/C=C2\C(=O)Nc3ccccc32)o1	HP1b binding inh 44.7µM, BAZ2B inh 39.8µM, PI5P4K alpha inh inconclusive, G9a block 8.91µM, JMJD2A Tudor 44.7µM | TbPYK inh inconclusive | TbPYK orthogonal inconclusive
CCCCN1CCC(=O)C(C(=O)OCC)=C1C(=O)OCC	none (no result: BAZ2B inh, G9a block)
O=C(c1ccccc1)c1cc2ccc(O)cc2oc1=O	none (no result: PI5P4K alpha inh) | TbPYK inh inconclusive | TbPYK orthogonal inactive
Cc1ccc(S(=O)(=O)NN=CC=CC=NNS(=O)(=O)c2ccc(C)cc2)cc1	PLK1 PBD block inconclusive, PI5P4K alpha inh -61.0 (no result: HP1b binding inh, BAZ2B inh, G9a block, JMJD2A Tudor) | TbPYK inh 31.6µM | TbPYK orthogonal 35.5µM
Cc1cccc(NC2=C(NC(=O)c3ccccc3)C(=O)c3ccccc3C2=O)c1	PLK1 PBD block inconclusive, HP1b binding inh 50.1µM, BAZ2B inh 28.2µM, PI5P4K alpha inh -61.9, G9a block 3.16µM, JMJD2A Tudor 25.1µM | TbPYK inh 14.1µM | TbPYK orthogonal 11.2µM
